# “And” between values parts separate entries of the source, which are not always exact repeats. Equal entries are not always repeated. Records with an inconclusive call do not appear. The source made the active and inactive calls. How the source made its calls, unless noted: active means hit-call score of the fitted dose curve at least 0.9, where 1 is the maximum; inconclusive means response in the unintended direction; inactive means score below 0.9.
# Key:
# [1] = CCTE_Mundy_HCI_iCellGluta_NOG_NeuriteLength: CCTE's Neurite Outgrowth Assay in iCellGluta cells for Neurite Length, Mundy Lab (AID 2284318)
# How it was run: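 Automated high-content imaging of betaIII-tubulin (Alexa Fluor-488) and Hoechst-stained cells gave neurite length, normalized to the DMSO baseline.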
# [2] = IUF_NPC1_cytotoxicity_72hr: Cytotoxicity Assessment at 72 hours in the Leibniz Research Institute for Environmental Medicine (IUF) Neural Progenitor Cell Proliferation Assay (NPC1) (AID 2284332);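 further: rising LDH signal means more cytotoxicity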
# How it was run: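 Spheres of primary human neural progenitors are plated one per well on day 0 in growth-factor medium and dosed at once. After three days at 37C, supernatant LDH is measured fluorimetrically via resazurin reduction.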
# [3] = CCTE_Mundy_HCI_iCellGluta_NOG_NeuronCount: CCTE's Neurite Outgrowth Assay in iCellGluta cells for Neuron Count, Mundy Lab (AID 2284340);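 further: cells fixed about 48 h after compound addition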
# How it was run: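 Neuron count read by automated high-content imaging of Hoechst 33342 and betaIII-tubulin/Alexa Fluor-488 labelling in human iPSC glutamatergic neurons. Activity fitted relative to DMSO.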
# [4] = CCTE_Mundy_HCI_iCellGluta_NOG_NeuriteCount: CCTE's Neurite Outgrowth Assay in iCellGluta cells for Neurite Count, Mundy Lab (AID 2284342);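 further: chemical exposure about 48 hours starting 2 hours after plating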
# [5] = system: SERPINA7 (gene 6906); experiment: CCTE_GLTED_hTBG: CCTE's human Thyroxine-binding Globulin (TBG) Inhibition Assay, Great Lakes Toxicology and Ecology Division (GLTED) Lab (AID 2284343);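 further: active chemicals lower fluorescence versus DMSO baseline by displacing probe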
# How it was run: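 hTBG + test chem, 2 h; ANSA probe displacement; fluorescence readout ex380/em475; DMSO = neg ctrl/baseline; cell-free.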
# [6] = CCTE_Deisenroth_5AR_NBTE_donor: CCTE's 5alpha-reductase NanoBRET Target Engagement Assay […], Deisenroth Lab (AID 2284319; active means hit-call score of the fitted dose curve at least 0.9, where 1 is the maximum; inactive means score below 0.9); details: actives raise or lower the signal
# How it was run: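 HEK293T cells were reverse transfected with an SRD5A2-NanoLuc vector for 20 h, exposed to test chemical (8 points, 10 nM - 29.9 uM) for 3 h, then testosterone tracer for 2 h more. Donor luminescence (460 nm) was read; bidirectional fit versus DMSO.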
# [7] = CCTE_Deisenroth_5AR_NBTE_acceptor: CCTE's 5alpha-reductase NanoBRET Target Engagement Assay - Autofluorescence Screen, Deisenroth Lab (AID 2284321; active means hit-call score of the fitted dose curve at least 0.9, where 1 is the maximum; inactive means score below 0.9;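 further: compound fluorescence in the acceptor channel under 460 nm excitation flags autofluorescence artifacts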); details: actives raise or lower the signal
# How it was run: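 HEK293T cell-based NanoBRET assay read 5 h after dosing; this acceptor channel serves as an autofluorescence artifact screen. Chemicals at nominal 100 uM were scanned in three independent runs (n=3), excitation 460 nm. Fitting was bidirectional versus DMSO baseline.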
# [8] = system: SRD5A2 (gene 6716); experiment: CCTE_Deisenroth_5AR_NBTE_ratio: CCTE's 5alpha-reductase NanoBRET Target Engagement Assay - Ratio, Deisenroth Lab (AID 2284322; active means hit-call score of the fitted dose curve at least 0.9, where 1 is the maximum; inactive means score below 0.9); details: actives raise or lower the signal
# How it was run: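 HEK293T transiently expressing SRD5A2-NanoLuc; cells exposed to chemical (8-point, 10 nM - 29.9 uM) for 5 h total, testosterone tracer added for final 2 h. NanoBRET acceptor/donor ratio (650/460 nm), bidirectional fit vs DMSO.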
# [9] = TAMU_PeakParms_SingleDonor1434_Asystole: Texas A&M University (TAMU) 1.5-hr Human Induced Pluripotent Stem Cell (iPSC)-derived Cardiomyocytes Calcium (Ca+2) Flux Assay for Cardiotoxicity: Asystole (quiescence of beating) (AID 2284328)
# How it was run: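 Donor 1434 iPSC-cardiomyocytes exposed 90 min at 37C, 5% CO2, to 0.2, 1, 10 and 100 uM in 0.5% DMSO. Ca2+ dye fluorescence gave average peak frequency; POD is EC95, a 95% beat-rate drop versus controls.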
# [10] = VALA_TUBHUV_Antagonist_TubuleLength: VALA Sciences human Umbilical Vein Endothelial Tubule Formation (TUBHUV) Antagonism Assay (AID 2284325)
# How it was run: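 HUVEC–HDF co-culture (1:3) pre-grown 3 days with 10 ng/ml VEGF, then 3 days with compound plus VEGF. Fixed, nuclear and CD31 stained; total tubule length by imaging versus 0.1% DMSO; suramin 100 uM positive control.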
# [11] = VALA_MIGHUV1_ScratchOnly_WoundArea: VALA Sciences human Umbilical Vein Endothelial Cell Migration (MIGHUV) Assay, Area of Scratch Wound Inhibited Recovery (AID 2284336)
# How it was run: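 HUVEC monolayers (9000 cells/well) were scratched after 24 h, dosed within 30 min (six concentrations, triplicate, 0.1% DMSO), allowed 24 h recovery, then fixed. Hoechst-stained nuclei in the wound imaged; cytochalasin D as reference.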
# [12] = VALA_TUBIPS_Agonist_CellCount: Viability Assessment in the VALA Sciences human iPS-derived Endothelial Tubule Formation (TUBIPS) Agonism Assay (AID 2284338)
# [13] = system: IYD (gene 389434); experiment: CCTE_GLTED_hIYD: CCTE's human Iodotyrosine Deiodinase (xIYD) Inhibition Assay, Great Lakes Toxicology and Ecology Division (GLTED) Lab (AID 2284317);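 further: cell-free human IYD enzyme made in baculovirus insect cells; iodide freed from monoiodotyrosine measured by cerium arsenite color change at 420 nm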
# How it was run: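 Absorbance change at 420 nm from the iodide-catalysed cerium-arsenic reaction reports free iodide released by human IYD from monoiodotyrosine. Enzyme, substrate and chemical are incubated 3 h; loss of signal is fitted relative to DMSO baseline.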
# [14] = CCTE_Deisenroth_H295R-HTRF_384WELL_ESTRADIOL: CCTE's H295R-HTRF Assay Evaluation of Estradiol Concentration, Deisenroth Lab (AID 2284361; active means hit-call score of the fitted dose curve at least 0.9, where 1 is the maximum; inactive means score below 0.9); details: actives raise or lower the signal
# How it was run: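 H295R cells exposed 48 h to chemicals at 0.001 - 100 uM final (nine points, triplicate); estradiol in conditioned medium measured by HTRF immunoassay, fitted bidirectionally versus DMSO. Viability by CellTiter-Glo on same plates.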
# [15] = CCTE_Deisenroth_H295R-HTRF_384WELL_TESTOSTERONE: CCTE's H295R-HTRF Assay Evaluation of Testosterone Concentration, Deisenroth Lab (AID 2284373; active means hit-call score of the fitted dose curve at least 0.9, where 1 is the maximum; inactive means score below 0.9); details: actives raise or lower the signal
# How it was run: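 Testosterone secreted into medium was quantified by direct HTRF immunoassay after a 48 h treatment of H295R adrenocortical cells (nine concentrations, 0.001–100 uM final). Gain or loss fitted relative to DMSO; CellTiter-Glo viability read on same plates.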
# [16] = CCTE_Deisenroth_H295R-HTRF_384WELL_CTOX: Cytotoxicity Assessment in CCTE's H295R-HTRF Assay, Deisenroth Lab (AID 2284380)
# How it was run: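 H295R adrenocortical carcinoma cells plated 24 h, then exposed 48 h to nine-point series 0.001–100 uM final, triplicate, n=5. ATP measured by CellTiter-Glo 2.0 luminescence on same plates after medium collection; loss versus DMSO.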
# [17] = VALA_MIGHUV2_WoundArea: VALA Sciences human Umbilical Vein Endothelial Cell Migration (MIGHUV) Assay, Area of Scratch Wound after Recovery (AID 2284316)
# How it was run: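 HUVEC seeded at 9000 cells/well, scratched after 24 h; test chemical added within 30 min, 6-point concentration response in triplicate (0.1% DMSO vehicle). After 24 h wound recovery, cells fixed and Hoechst-stained nuclei in wound area imaged; Cytochalasin D reference control.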
# [18] = VALA_MIGHUV1_ScratchOnly_CellCount: Viability Assessment in the VALA Sciences human Umbilical Vein Endothelial Cell Migration (MIGHUV) Assay, Scratch Wound Inhibited Recovery (AID 2284327)
# How it was run: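 HUVEC scratched after 24 h culture, chemical added within 30 min at 6 concentrations in triplicate (0.1% DMSO vehicle). After 24 h recovery, fixed cells were counted by Hoechst nuclear imaging in the wound area.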
# [19] = VALA_TUBIPS_Antagonist_CellCount: Viability Assessment in the VALA Sciences human iPS-derived Endothelial Tubule Formation (TUBIPS) Antagonism Assay (AID 2284335)
# [20] = VALA_TUBHUV_Agonist_TubuleLength: VALA Sciences human Umbilical Vein Endothelial Tubule Formation (TUBHUV) Agonism Assay (AID 2284337)
# How it was run: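 HUVEC co-cultured with fibroblasts (1:3) 3 days in 10 ng/ml VEGF, then 3 days with compound plus VEGF; 0.1 % DMSO neutral control. Fixed, nuclear and CD31 stained; tubule length by fluorescence imaging.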
smiles,measurement,setting,value
CCOP(=S)(Oc1cnc(C(C)(C)C)nc1)OC(C)C (stereo not drawn),AC50,[1],21 µM (active)
same,outcome,[2],inactive
same,AC50,[3],16 µM (active)
same,AC50,[4],23.9 µM (active)
same,AC50,[5],16.7 µM (active)
CC(=NC#N)N(C)Cc1ccc(Cl)nc1,outcome,[2],inactive
same,outcome,[3],inactive
same,outcome,[4],inactive
COP(=O)(OC)C(O)C(Cl)(Cl)Cl (stereo not drawn),outcome,[2],inactive
CC[C@H](C)[C@H]1O[C@]2(C=C[C@@H]1C)C[C@@H]1C[C@@H](C/C=C(\C)[C@@H](O[C@H]3C[C@H](OC)[C@@H](O[C@H]4C[C@H](OC)[C@@H](NC)[C@H](C)O4)[C@H](C)O3)[C@@H](C)/C=C/C=C3\CO[C@@H]4[C@H](O)C(C)=C[C@@H](C(=O)O1)[C@]34O)O2,AC50,[1],0.811 µM (active)
same,AC50,[6],14.2 µM (active)
same,AC50,[7],10 µM (active)
same,AC50,[8],16.6 µM (active)
same,AC50,[2],18.5 µM (active) and 3.79 µM (active)
same,AC50,[3],0.896 µM (active)
same,AC50,[4],0.824 µM (active)
CCOP(=S)(OCC)SCCSCC,outcome,[2],inactive
same,outcome,[3],inactive
same,AC50,[5],13.9 µM (active)
CCCCN(CC)c1c([N+](=O)[O-])cc(C(F)(F)F)cc1[N+](=O)[O-],AC50,[5],2.78 µM (active)
O=C(O)c1cc(Oc2ccc(C(F)(F)F)cc2Cl)ccc1[N+](=O)[O-],AC50,[5],4.45 µM (active)
CCC(CC)Nc1c([N+](=O)[O-])cc(C)c(C)c1[N+](=O)[O-],outcome,[6],inactive
same,outcome,[7],inactive
same,outcome,[8],inactive
same,AC50,[5],1.64 µM (active)
C[N+]1(C)CCCCC1,outcome,[2],inactive
same,outcome,[3],inactive
same,outcome,[4],inactive
CCOC(=O)CC(SP(=O)(OC)OC)C(=O)OCC (stereo not drawn),outcome,[2],inactive
C=C(C)[C@H]1Cc2c(ccc3c2O[C@@H]2COc4cc(OC)c(OC)cc4[C@@H]2C3=O)O1,AC50,[1],0.121 µM (active)
same,outcome,[6],inactive
same,outcome,[7],inactive
same,AC50,[8],30.6 µM (active)
same,AC50,[9],0.01 µM (active)
same,outcome,[2],inactive
same,AC50,[3],0.0672 µM (active)
same,AC50,[4],0.907 µM (active)
CCOP(=O)(NC(C)C)Oc1ccc(SC)c(C)c1 (stereo not drawn),outcome,[1],inactive
same,outcome,[2],inactive
same,AC50,[3],51 µM (active)
same,outcome,[4],inactive
same,AC50,[5],14.6 µM (active)
O=[N+]([O-])c1cc(C(F)(F)F)c(Cl)c([N+](=O)[O-])c1Nc1ncc(C(F)(F)F)cc1Cl,AC50,[1],0.714 µM (active)
same,outcome,[10],inactive
same,AC50,[2],21.9 µM (active)
same,outcome,[11],inactive
same,outcome,[12],inactive
same,AC50,[3],3.14 µM (active)
same,AC50,[4],0.937 µM (active)
same,AC50,[5],0.388 µM (active)
CCOP(=O)(OCC)Oc1cc(C)nc(C(C)C)n1,outcome,[13],inactive
same,outcome,[1],inactive
same,outcome,[2],inactive
same,outcome,[3],inactive
same,outcome,[4],inactive
CN1COCN(Cc2cnc(Cl)s2)C1=N[N+](=O)[O-],outcome,[1],inactive
same,outcome,[2],inactive
same,outcome,[4],inactive
CCCCSP(=O)(SCCCC)SCCCC,outcome,[13],inactive
same,outcome,[1],inactive
same,AC50,[2],82.5 µM (active)
same,AC50,[3],49.9 µM (active)
same,outcome,[4],inactive
CCCSP(=O)(OCC)Oc1ccc(Br)cc1Cl (stereo not drawn),AC50,[5],14.1 µM (active)
C[Si](Cn1cncn1)(c1ccc(F)cc1)c1ccc(F)cc1,outcome,[6],inactive
same,outcome,[7],inactive
same,outcome,[8],inactive
same,AC50,[5],4.09 µM (active)
same,AC50,[14],0.968 µM (active)
same,outcome,[15],inactive
same,outcome,[16],inactive
CCOP(=S)(OCC)Oc1ccc([N+](=O)[O-])cc1,outcome,[1],inactive
same,outcome,[9],inactive
same,outcome,[3],inactive
same,outcome,[4],inactive
same,AC50,[5],11.6 µM (active)
CON=C(C(=O)OC)c1ccccc1CON=C(C)c1cccc(C(F)(F)F)c1,AC50,[1],13.3 µM (active)
same,outcome,[2],inactive
same,AC50,[3],50 µM (active)
same,AC50,[4],24.6 µM (active)
CCOP(=S)(OCC)OC(Cl)C(Cl)(Cl)Cl (stereo not drawn),outcome,[1],inactive
same,outcome,[2],inactive
same,outcome,[3],inactive
same,outcome,[4],inactive
CC(C)N(C(=O)SCC(Cl)=C(Cl)Cl)C(C)C,AC50,[1],20.2 µM (active)
same,outcome,[6],inactive
same,outcome,[7],inactive
same,outcome,[8],inactive
same,AC50,[3],22.4 µM (active)
same,AC50,[4],23.2 µM (active)
CC(C1CC1)C(O)(Cn1cncn1)c1ccc(Cl)cc1 (stereo not drawn),outcome,[14],inactive
same,outcome,[15],inactive
same,outcome,[16],inactive
CN(C)[C@@H]1C(=O)C(C(N)=O)=C(O)[C@@]2(O)C(=O)C3=C(O)c4c(O)cccc4[C@@](C)(O)[C@H]3[C@H](O)[C@@H]12,AC50,[17],50 µM (active)
same,AC50,[1],24.6 µM (active)
same,outcome,[6],inactive
same,outcome,[7],inactive
same,outcome,[8],inactive
same,outcome,[18],inactive
same,outcome,[2],inactive
same,outcome,[19],inactive
same,AC50,[11],90.1 µM (active)
same,AC50,[20],7.49 µM (active)
same,AC50,[12],9.92 µM (active)
same,AC50,[3],13.4 µM (active)
same,AC50,[4],19.9 µM (active)
CC1=NNC(=O)N(/N=C/c2cccnc2)C1,outcome,[17],inactive
same,outcome,[1],inactive
same,outcome,[2],inactive
same,outcome,[19],inactive
same,outcome,[11],inactive
same,outcome,[20],inactive
same,outcome,[12],inactive
same,outcome,[3],inactive
same,outcome,[4],inactive
Cc1ccn2nc(S(=O)(=O)Nc3c(F)cccc3F)nc2n1,outcome,[5],inactive
CSC1=N[C@@](C)(c2ccccc2)C(=O)N1Nc1ccccc1,outcome,[1],inactive
same,outcome,[6],inactive
same,outcome,[7],inactive
same,outcome,[8],inactive
same,outcome,[2],inactive
same,outcome,[3],inactive
same,outcome,[4],inactive

# — PubChem BioAssay (EPA / NIEHS)
